According to PubChem BioAssay (NCATS):
Records with an inconclusive call do not appear. Where a call stands in place of a potency, no number is given. Calls of active or inactive are those of the source. Calls follow the shape of the dose curve; as a rule, active = well fitted inhibition curve with a large enough effect; inconclusive = small, poorly fitted or top-dose-only effect; inactive = flat fitted curve, though single readings scatter.

How the values were obtained:
Test in all cases: qHTS profiling for inhibitors of Plasmodium falciparum proliferation (AID 504749); also: nearly all actives have a fitted effect of over 60% in size
Conditions in all cases: P. falciparum in erythrocytes, SYBR Green DNA, 72 h; series mostly up to 28.7 µM
[1] = tested on: CP217
Summary of the method: (§1)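 In a 72 h erythrocytic culture (37 C, humidified, 5% CO2) at 2.5% hematocrit and 0.3% starting parasitemia, compounds were tested; SYBR Green I in detergent lysis buffer stained parasite DNA overnight.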

[2] = tested on: CP237
Summary of the method: as §1

[3] = tested on: CP238
Summary of the method: as §1

[4] = tested on: CP247
Summary of the method: as §1

[5] = tested on: CP250
Summary of the method: as §1

[6] = tested on: CP252
Summary of the method: as §1

[7] = tested on: CP256
Summary of the method: as §1

[8] = tested on: CP260
Summary of the method: as §1

[9] = tested on: CP262
Summary of the method: as §1

[10] = tested on: CP266
Summary of the method: as §1

[11] = tested on: CP268
Summary of the method: as §1

[12] = tested on: CP269
Summary of the method: as §1

[13] = tested on: CP286
Summary of the method: as §1

[14] = tested on: CP291
Summary of the method: as §1

[15] = tested on: CP297
Summary of the method: as §1

[16] = tested on: CP305
Summary of the method: as §1

[17] = tested on: CP315
Summary of the method: as §1

[18] = tested on: CP325
Summary of the method: as §1

[19] = tested on: CP329
Summary of the method: as §1

[20] = tested on: CP265
Summary of the method: as §1
Potency is read from the fitted curve at half-maximal effect.

Structure (SMILES) | Potency [1] | Potency [2] | Potency [3] | Potency [4] | Potency [5] | Potency [6] | Potency [7] | Potency [8] | Potency [9] | Potency [10] | Potency [11] | Potency [12] | Potency [13] | Potency [14] | Potency [15] | Potency [16] | Potency [17] | Potency [18] | Potency [19] | Potency [20]
CCCCN(CCCC)CCCOC(=O)c1ccc(N)cc1 | inactive | inactive | inactive | inactive | inactive | inactive | inactive | inactive | inactive | inactive | inactive | inactive | inactive | inactive | inactive | inactive | inactive | inactive | inactive | –
NCC(=O)CCC(=O)O | inactive | inactive | inactive | inactive | inactive | inactive | inactive | inactive | inactive | inactive | inactive | inactive | inactive | inactive | – | inactive | inactive | inactive | inactive | inactive
O=C1c2c(O)cccc2Cc2cccc(O)c21 | inactive | inactive | inactive | inactive | inactive | inactive | inactive | inactive | inactive | inactive | inactive | inactive | inactive | – | inactive | inactive | inactive | inactive | inactive | inactive
CC(O)CN(CCN(CC(C)O)CC(C)O)CC(C)O (stereo unspecified) | inactive | inactive | inactive | inactive | inactive | inactive | inactive | inactive | inactive | – | inactive | inactive | inactive | inactive | inactive | inactive | inactive | inactive | inactive | inactive
CC1(C)OC(=O)NC1=O | inactive | inactive | inactive | inactive | inactive | inactive | inactive | – | inactive | inactive | inactive | inactive | inactive | inactive | inactive | inactive | inactive | inactive | inactive | inactive
Cc1cc(C(C#N)c2ccc(Cl)cc2)c(Cl)cc1NC(=O)c1cc(I)cc(I)c1O (stereo unspecified) | inactive | inactive | inactive | inactive | inactive | inactive | inactive | inactive | inactive | inactive | inactive | inactive | inactive | inactive | inactive | inactive | – | inactive | inactive | inactive
CCCOC(=O)c1ccccc1 | inactive | inactive | inactive | inactive | inactive | inactive | inactive | inactive | – | inactive | inactive | inactive | inactive | inactive | inactive | inactive | inactive | inactive | inactive | inactive
O=c1cc(CO)occ1O | inactive | inactive | inactive | inactive | inactive | inactive | inactive | inactive | inactive | inactive | inactive | inactive | inactive | inactive | inactive | inactive | inactive | inactive | inactive | inactive
CCCn1cnc2c1c(=O)n(CCCCC(C)=O)c(=O)n2C | inactive | inactive | inactive | inactive | inactive | inactive | inactive | inactive | inactive | inactive | inactive | – | inactive | inactive | inactive | inactive | inactive | inactive | inactive | inactive
CC1=C(CC(=O)O)c2cc(F)ccc2/C1=C\c1ccc(S(C)=O)cc1 (stereo unspecified) | inactive | inactive | inactive | inactive | inactive | inactive | inactive | inactive | inactive | – | inactive | inactive | inactive | inactive | inactive | inactive | inactive | inactive | inactive | inactive
N[C@@H](CSCCCO)C(=O)O | inactive | inactive | inactive | inactive | inactive | inactive | inactive | inactive | inactive | inactive | inactive | inactive | inactive | inactive | inactive | inactive | inactive | inactive | inactive | inactive
CC1=C(/C=C/C(C)=C/C=C/C(C)=C/C(=O)O)C(C)(C)CCC1 | inactive | inactive | inactive | inactive | inactive | inactive | inactive | inactive | inactive | inactive | inactive | inactive | inactive | inactive | – | inactive | inactive | inactive | inactive | inactive
C[C@H]1O[C@@H](n2cc(F)c(=O)[nH]c2=O)[C@H](O)[C@@H]1O | inactive | inactive | inactive | inactive | inactive | inactive | inactive | inactive | inactive | – | inactive | inactive | inactive | inactive | inactive | inactive | inactive | inactive | inactive | inactive
CCN(CC)CCNC(=O)c1c(C)[nH]c(/C=C2\C(=O)Nc3ccc(F)cc32)c1C | 11.2 µM (active) | 8.91 µM (active) | 7.94 µM (active) | 10 µM (active) | 14.1 µM (active) | 7.94 µM (active) | 11.2 µM (active) | 7.08 µM (active) | – | – | – | 5.36 µM (active) | 11.2 µM (active) | – | – | – | 10.7 µM (active) | – | 12 µM (active) | –
Cc1c(O)cccc1C(=O)N[C@@H](CSc1ccccc1)[C@H](O)CN1C[C@H]2CCCC[C@H]2C[C@H]1C(=O)NC(C)(C)C | – | – | – | – | inactive | – | – | – | inactive | inactive | – | – | – | – | – | inactive | – | – | inactive | –
OCCN1CCN(CCCN2c3ccccc3Sc3ccc(Cl)cc32)CC1 | – | – | – | 2.51 µM (active) | – | 3.55 µM (active) | 3.98 µM (active) | 3.16 µM (active) | – | inactive | – | – | 3.16 µM (active) | – | – | – | – | – | – | 3.55 µM (active)
Nc1ccc(S(=O)(=O)Nc2ccc(Cl)nn2)cc1 | – | inactive | – | – | – | – | – | inactive | – | inactive | inactive | inactive | inactive | inactive | inactive | inactive | inactive | inactive | inactive | –
NC(=O)N/N=C/c1ccc([N+](=O)[O-])o1 | – | 10 µM (active) | – | – | – | – | – | 10 µM (active) | – | inactive | – | – | – | – | – | – | inactive | – | inactive | 8.91 µM (active)
Cc1ccc2nc(N)[nH]c(=O)c2c1Sc1ccncc1 | – | – | – | – | 2.24 µM (active) | 1.58 µM (active) | 10 µM (active) | 11.2 µM (active) | – | inactive | – | – | 2.82 µM (active) | – | inactive | – | inactive | – | – | 10 µM (active)

Structure (SMILES) | Potency [1] | Potency [2] | Potency [3] | Potency [4] | Potency [5] | Potency [6] | Potency [7] | Potency [8] | Potency [9] | Potency [10] | Potency [11] | Potency [12] | Potency [13] | Potency [14] | Potency [15] | Potency [16] | Potency [17] | Potency [18] | Potency [19] | Potency [20]
COC(=O)C1=C(C)NC(C)=C(C(=O)OC)C1c1ccccc1[N+](=O)[O-] | inactive | inactive | inactive | – | – | inactive | inactive | – | inactive | inactive | inactive | inactive | inactive | inactive | inactive | inactive | inactive | inactive | inactive | inactive
CN1CCCCC1CCN1c2ccccc2Sc2ccc(S(C)=O)cc21 (stereo unspecified) | inactive | – | – | inactive | – | inactive | – | – | inactive | inactive | – | – | – | – | inactive | – | inactive | inactive | inactive | –
CN(C)CCN(Cc1ccccc1)c1ccccn1 | inactive | 5.01 µM (active) | – | inactive | inactive | – | inactive | – | inactive | inactive | – | inactive | – | – | inactive | – | inactive | – | inactive | –
OCc1cc(C(O)CNCCCCCCOCCCCc2ccccc2)ccc1O (stereo unspecified) | inactive | – | inactive | inactive | inactive | inactive | – | – | – | inactive | inactive | inactive | – | inactive | inactive | inactive | inactive | inactive | inactive | inactive
CCOC(CN1CCN(CC(C)C(=O)c2ccccc2)CC1)c1ccccc1 (stereo unspecified) | inactive | – | inactive | – | inactive | inactive | inactive | inactive | inactive | inactive | inactive | inactive | inactive | inactive | – | inactive | inactive | inactive | inactive | –
CN(C)CCCN1c2ccccc2Sc2ccc(Cl)cc21 | – | – | – | inactive | – | – | inactive | – | inactive | inactive | – | – | 12.6 µM (active) | – | – | – | inactive | – | – | –
[Cl][In]([Cl])[Cl] | – | – | inactive | – | – | inactive | – | – | inactive | – | – | – | – | – | – | – | inactive | – | inactive | –
CN1CCN(C2Cc3ccccc3Sc3ccc(Cl)cc32)CC1 (stereo unspecified) | – | – | inactive | inactive | inactive | inactive | inactive | – | inactive | inactive | – | inactive | – | inactive | – | inactive | inactive | inactive | inactive | inactive
CNC(=O)Oc1ccc2c(c1)[C@]1(C)CCN(C)[C@@H]1N2C | – | 4.47 µM (active) | 1.78 µM (active) | 1.58 µM (active) | 1.58 µM (active) | 1.78 µM (active) | 2 µM (active) | 8.91 µM (active) | – | – | – | – | 7.08 µM (active) | – | – | – | inactive | – | – | 1.58 µM (active)
CC(CN1c2ccccc2Sc2ccccc21)N(C)C (stereo unspecified) | inactive | – | inactive | inactive | inactive | inactive | inactive | – | inactive | inactive | inactive | inactive | inactive | inactive | – | – | inactive | inactive | inactive | –
c1ccc(CN(CC2=NCCN2)c2ccccc2)cc1 | inactive | – | – | inactive | – | inactive | inactive | – | inactive | inactive | – | inactive | – | inactive | – | – | inactive | inactive | inactive | –
CN1CCC[C@@H]1Cc1c[nH]c2ccc(CCS(=O)(=O)c3ccccc3)cc12 | – | – | – | – | – | inactive | – | – | inactive | inactive | – | inactive | – | – | – | inactive | inactive | – | inactive | –
CSc1ccc2c(c1)N(CCC1CCCCN1C)c1ccccc1S2 (stereo unspecified) | – | 10 µM (active) | – | – | – | – | – | 7.94 µM (active) | – | inactive | – | 10.7 µM (active) | 11.2 µM (active) | – | – | – | – | – | – | –
CC(C)(C)C(=O)C(Oc1ccc(Cl)cc1)n1ccnc1 (stereo unspecified) | 10 µM (active) | 7.08 µM (active) | – | – | – | – | inactive | – | inactive | inactive | – | – | – | – | 16.9 µM (active) | – | – | – | inactive | –
CNCCC(Oc1ccc(C(F)(F)F)cc1)c1ccccc1 (stereo unspecified) | inactive | inactive | – | – | – | – | – | – | inactive | inactive | – | – | 10 µM (active) | – | inactive | – | inactive | – | inactive | –
CCOc1nc2cccc(C(=O)O)c2n1Cc1ccc(-c2ccccc2-c2nn[nH]n2)cc1 | – | inactive | inactive | inactive | inactive | – | inactive | inactive | inactive | inactive | – | – | inactive | – | inactive | inactive | inactive | inactive | inactive | inactive
CNCCCC1c2ccccc2C=Cc2ccccc21 | – | inactive | – | inactive | inactive | inactive | – | inactive | inactive | inactive | inactive | – | inactive | inactive | inactive | inactive | inactive | – | inactive | –
CC(C(O)c1ccc(O)cc1)N1CCC(Cc2ccccc2)CC1 (stereo unspecified) | – | 8.91 µM (active) | – | – | – | – | – | – | – | – | 15.1 µM (active) | 12 µM (active) | – | 16.9 µM (active) | – | 15.1 µM (active) | – | 15.1 µM (active) | – | –
